The text below walks through data of PubChem BioAssay (NCATS).

Records with an inconclusive call do not appear. Calls of active or inactive are those of the source. Calls follow the shape of the dose curve; as a rule, active = well fitted curve in the direction sought with a large enough effect; inconclusive = small, poorly fitted or top-dose-only effect, or another doubt; inactive = no such curve, though single readings can be large; an effect the other way counts as inactive or inconclusive.

Test [1] in a line: S16 Schwann cell viability assay (CellTiter-Glo assay) (AID 624031).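 Also: cellular ATP luminescence as a viability measure; nearly all actives have a fitted effect of over 70% in size.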 The method, boiled down: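 This viability control uses native rat S16 Schwann cells grown in DMEM plus 10% FBS. After a 24 h compound treatment at 37 °C, CellTiter-Glo luminescence reports ATP content, scaled against DMSO-treated and cell-free wells.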
A further test concerns ATS189. Briefly: qHTS profiling for inhibitors of Plasmodium falciparum proliferation (AID 504749). Also: nearly all actives have a fitted effect of over 60% in size. Also: potency is read from the fitted curve at half-maximal effect. Conditions: P. falciparum in erythrocytes, SYBR Green DNA, 72 h; series mostly up to 12.8 µM. In outline: (§1)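 Parasite proliferation within erythrocytes, 72 h exposure. Endpoint: SYBR Green I fluorescence after overnight lysis at room temperature. Controls: 0.29 uM artemisinin, DMSO.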
For orientation: qHTS replaces the single test concentration by a dilution series.

The subject of a further test is CP191. Described as above. The note with it: P. falciparum in erythrocytes, SYBR Green DNA, 72 h; series mostly up to 12.8 µM. The method, boiled down:
as §1

The test system of a further test is CP215. The test is described as above. The note with it: P. falciparum in erythrocytes, SYBR Green DNA, 72 h; series mostly up to 12.8 µM. The method, boiled down:
as §1

The subject of another test is CP217. The description is as above. The note with it: P. falciparum in erythrocytes, SYBR Green DNA, 72 h; series mostly up to 12.8 µM. In outline: as §1
The next test relates to CP247. The test is described as above. Conditions: P. falciparum in erythrocytes, SYBR Green DNA, 72 h; series mostly up to 12.8 µM. In outline: as §1
Another test has as its system CP250. The description is as above. Conditions: P. falciparum in erythrocytes, SYBR Green DNA, 72 h; series mostly up to 12.8 µM. In outline:
as §1

The next test has as its system CP265. The description is as above. The note with it: P. falciparum in erythrocytes, SYBR Green DNA, 72 h; series mostly up to 12.8 µM. The method, boiled down: as §1
The test system of the next test is DFO2036. Described as above. Conditions: P. falciparum in erythrocytes, SYBR Green DNA, 72 h; series mostly up to 12.8 µM. The method, boiled down: as §1
For the next test, the system named is DIV17. The description is as above. Conditions: P. falciparum in erythrocytes, SYBR Green DNA, 72 h; series mostly up to 12.8 µM. The method, boiled down:
as §1

Another test relates to Dd2. The description is as above. Conditions: P. falciparum in erythrocytes, SYBR Green DNA, 72 h; series mostly up to 12.8 µM. In outline:
as §1

The next test relates to ICS. The test is described as above. Conditions: P. falciparum in erythrocytes, SYBR Green DNA, 72 h; series mostly up to 12.8 µM. The method, boiled down:
as §1

The subject of a further test is P93_24. The description is as above. Conditions: P. falciparum in erythrocytes, SYBR Green DNA, 72 h; series mostly up to 12.8 µM. In outline: as §1
A further test relates to P94_40. Described as above. The note with it: P. falciparum in erythrocytes, SYBR Green DNA, 72 h; series mostly up to 12.8 µM. The method, boiled down: as §1
Another test relates to TAB113. The test is described as above. The note with it: P. falciparum in erythrocytes, SYBR Green DNA, 72 h; series mostly up to 12.8 µM. The method, boiled down:
as §1

Another test has as its system W2. Described as above. Conditions: P. falciparum in erythrocytes, SYBR Green DNA, 72 h; series mostly up to 12.8 µM. The method, boiled down: as §1
The test system of the next test is AA1029. The test is described as above. Conditions: P. falciparum in erythrocytes, SYBR Green DNA, 72 h; series mostly up to 12.8 µM. The method, boiled down: as §1
The subject of the next test is CP192. The description is as above. Conditions: P. falciparum in erythrocytes, SYBR Green DNA, 72 h; series mostly up to 12.8 µM. The method, boiled down:
as §1

The subject of another test is CP260. The description is as above. Conditions: P. falciparum in erythrocytes, SYBR Green DNA, 72 h; series mostly up to 12.8 µM. The method, boiled down: as §1
Another test deals with CP335. The test is described as above. Conditions: P. falciparum in erythrocytes, SYBR Green DNA, 72 h; series mostly up to 12.8 µM. In outline:
as §1

In the case of `Clc1ccc([C@H](Cn2ccnc2)OCc2c(Cl)cccc2Cl)c(Cl)c1`, the call in test [1] was inactive. Besides, the Potency is 3.98 µM (active) in the test on ATS189; 3.16 µM (active) with CP191; 5.73 µM (active) with CP215; 2.24 µM (active) in the test with CP217; 3.16 µM (active) with CP247; 2.51 µM (active) with CP250. The Potency in the test with CP265 was 3.16 µM (active); in the test on DFO2036, 3.55 µM (active); in the test with DIV17, 4.05 µM (active); in the test on Dd2, 3.55 µM (active); in the test with ICS it was 1.58 µM (active); with P93_24 it was 0.794 µM (active). The figures for the Potency in the test on P94_40, in the test with TAB113 and in the test on W2 were 3.16 µM (active), 3.98 µM (active) and 2.03 µM (active), respectively.

With `C#C[C@]1(O)CC[C@@H]2[C@H]3CCC4=CCCC[C@@H]4[C@@H]3CC[C@@]21C`, the compound was classed as inactive in [1]. Also, the Potency result in the test on AA1029, with ATS189, in the test on CP191, in the test with CP192, in the test with CP215 and with CP217 was “inactive” throughout. Moreover, the Potency entry with CP247, in the test on CP250, in the test with CP260, with CP265, in the test with CP335 and in the test with DFO2036 was “inactive” each time. The Potency entry with DIV17, with Dd2, in the test on ICS, with P93_24, in the test on P94_40 and in the test with TAB113 was “inactive” in each case. In the test with W2, the Potency result was “inactive”.

Consider `CCOC(=O)O[C@@H](C)OC(=O)[C@@H]1N2C(=O)[C@@H](NC(=O)[C@@H](N)c3ccccc3)[C@H]2SC1(C)C`, for which, in test [1], the outcome was inactive. In addition, the Potency result in the test with AA1029, in the test with ATS189, in the test on CP191, in the test with CP215, in the test with CP217 and in the test on CP247 was “inactive” throughout. The Potency entry in the test on CP250, with CP260, in the test on CP265, with CP335, in the test with DFO2036 and in the test on DIV17 was “inactive” throughout. Moreover, the Potency entry in the test on Dd2, in the test with ICS, in the test on P93_24, with P94_40 and in the test on TAB113 was “inactive” each time. Moreover, the Potency in the test on W2 was 5.73 µM (active).

Regarding `CN[C@H]1[C@H](O)[C@@H](O[C@@H]2[C@H](O)[C@@H](O[C@H]3OC(CN)=CC[C@H]3N)[C@@H](N)C[C@H]2N)OC[C@@]1(C)O`, the compound was classed as inactive in [1]. Further, the Potency entry in the test on AA1029, in the test on ATS189, in the test with CP191, in the test with CP192, in the test with CP215 and with CP217 was “inactive” throughout. The Potency entry in the test on CP247, in the test on CP250, with CP260, in the test with CP265, in the test on CP335 and in the test with DFO2036 was “inactive” in each case. The Potency entry in the test with DIV17, in the test on Dd2, in the test with ICS, with P93_24, with P94_40 and in the test with TAB113 was “inactive” throughout. Also, the Potency result in the test on W2 is “inactive”.

On to `CCN(CCCCOC(=O)c1ccc(OC)c(OC)c1)[C@@H](C)Cc1ccc(OC)cc1`, for which the outcome in test [1] was inactive. For the same compound, the Potency entry in the test with AA1029, in the test on ATS189, in the test with CP215, with CP217, in the test with CP247 and in the test on CP250 was “inactive” throughout. In addition, the Potency entry with DFO2036, in the test on Dd2, in the test on P93_24 and in the test on TAB113 was “inactive” each time.

As to `CC(C)C1CCC(C(=O)NC(Cc2ccccc2)C(=O)O)CC1` (centres undefined), the compound was classed as inactive in test [1]. In addition, the Potency entry with AA1029, in the test on ATS189, in the test on CP191, with CP192, in the test on CP215 and with CP217 was “inactive” throughout. In addition, the Potency entry in the test on CP247, with CP260, in the test with CP265, with CP335, in the test on DFO2036 and in the test with DIV17 was “inactive” each time. For the same compound, the Potency entry in the test on Dd2, in the test on ICS, in the test with P93_24, with TAB113 and with W2 was “inactive” each time.
